Hits are enriched below; roughly 32% of the tested compounds scored in any of these assays.
PostGolgi yeast = growth inhibition of a yeast mutant, post-Golgi transport screen; post-Golgi transport phenotypic cell assay; inhibition, % at 10 µM; 98,000 tested, 0.9% active;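 also: yeast cells grown in 1536-well plates; yeast grown about 18 h at 30C before absorbance read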
CYP2C19 inh = inhibitors of human CYP2C19 | P33261 | CYP2C19 Supersomes, luciferin-H EGE luminescence, 30 min | inhibition, % at 5 µM | 96,000 tested, 21% active | AID 778;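 active = CYP2C19 inhibition above a set limit at 5 µM in the primary screen, cut at about 50% in these data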;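 also: plate controls were negative control wells for no effect and 2.5 mM tranylcypromine positive control for full effect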
PostGolgi ctrl = growth of the yeast control strain, post-Golgi counter-screen. efflux-deficient yeast background strain, growth absorbance A615, 16 h. inhibition, % at 10 µM. 98,000 tested, 5% active. AID 738
CYP2C19 activ = increases human CYP2C19 enzyme activity; P33261; recombinant CYP2C19, luciferin-H EGE luminescence; stronger effect = higher value; 0 = fully inhibited enzyme, 1 = untreated enzyme; activation factor at 5 µM; 96,000 tested, under 10 active;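 active = activation factor of at least 2 at 5 µM in the primary screen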;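 also: 0 = wells with 2.5 mM tranylcypromine and 1 = vehicle-only wells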
CYP2C9 inh = blocks human cytochrome P450 2C9. P11712. CYP2C9 Supersomes, luciferin-H conversion, luminescence. inhibition, % at 5 µM. 96,000 tested, 20% active. AID 777;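 active = blocking of liver enzyme CYP2C9 beyond about 50% at 5 µM, limit read from the data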
Target sequence (P11712 whole entry, looked up): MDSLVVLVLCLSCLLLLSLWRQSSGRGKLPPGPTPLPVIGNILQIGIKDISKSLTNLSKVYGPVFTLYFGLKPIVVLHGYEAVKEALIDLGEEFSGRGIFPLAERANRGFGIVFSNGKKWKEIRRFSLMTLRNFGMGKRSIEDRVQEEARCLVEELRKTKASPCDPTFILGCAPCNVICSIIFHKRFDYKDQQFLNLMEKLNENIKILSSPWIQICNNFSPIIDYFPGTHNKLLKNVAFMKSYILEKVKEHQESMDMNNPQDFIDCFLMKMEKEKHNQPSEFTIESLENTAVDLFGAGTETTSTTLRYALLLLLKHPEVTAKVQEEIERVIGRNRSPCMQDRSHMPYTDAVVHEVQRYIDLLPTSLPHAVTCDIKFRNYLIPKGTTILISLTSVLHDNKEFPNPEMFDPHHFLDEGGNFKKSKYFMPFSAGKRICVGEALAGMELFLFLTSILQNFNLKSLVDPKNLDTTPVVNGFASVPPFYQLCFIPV
CYP2C9 act = CYP2C9 (human) activation. 96,000 tested, 1.4% active. activation factor at 5 µM. recombinant CYP2C9, luciferin-H conversion, luminescence; stronger effect = higher value; factor 1 = untreated enzyme, 0 = blocked. P11712;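 active = activation factor of 2 or more for CYP2C9 at a 5 µM dose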;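 also: 0 = sulfaphenazole-blocked wells and 1 = vehicle-only wells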
The depositor's hits bear a star; / = no result shown. Rule as the data show it, unless noted: active = inhibition above about 30%; inactive = the rest.

SMILES | PostGolgi yeast | CYP2C19 inh | PostGolgi ctrl | CYP2C19 activ | CYP2C9 inh | CYP2C9 act
O=c1c2ccccc2nc(-c2ccc(-c3ccccc3)cc2)n1-c1ccncc1 | 100* | -3 | 86* | 1 | 26 | 0.7
CC(C(=O)c1c[nH]c2ccccc12)N1CCc2ccccc2C1 (configuration not stated) | -9 | 45 | 2 | 0.5 | 76* | 0.2
CCCCOP(=O)(OCCCC)/C(C#N)=C(/C)O | 7 | -1 | 14 | 1 | 19 | 0.8
O=P(Nc1ccccc1Cl)(c1ccccc1)c1nc2c(s1)CCCC2 (configuration not stated) | 8 | 16 | 33* | 0.8 | 25 | 0.8
CC(=O)OC1(c2ccc(C)cc2)CN2CCC1c1ccccc12 (configuration not stated) | -6 | 99* | 9 | 0 | -27 | 1.3
COc1ccccc1N1CCN(Cc2ccccc2Cl)CC1 | -4 | 44 | 7 | 0.6 | 16 | 0.8
CCOC(=O)C(O)(c1ccc(N(CC)C(=O)OC)cc1)C(F)(F)F (configuration not stated) | -11 | 64* | 2 | 0.4 | 69* | 0.3
CCC12C=CCN3CCC4(c5cc(Br)c(OC)cc5N(C)C4C(O)(C(=O)OC)C1OC(C)=O)C32 (configuration not stated) | 10 | 24 | -3 | 0.8 | 13 | 0.9
CC(C)OC(=O)C1C(=O)NC2(C)CC1c1ccccc1O2 (configuration not stated) | 4 | 60* | 9 | 0.4 | 13 | 0.9
Cc1cc(Cl)ccc1OC(C)C(=O)O (configuration not stated) | -18 | -5 | 2 | 1 | 4 | 1
O=C(Cn1ncc2c3ccccc3n(Cc3cccc(Cl)c3)c2c1=O)N1CCC2(CC1)OCCO2 | 2 | 79* | 18 | 0.2 | 91* | 0.1
CCNc1ccc(P(=S)(N(C)C)N(C)C)cc1 | -10 | 44 | 16 | 0.6 | 37 | 0.6
CCn1c(O)c(C=Nc2ccc(N3CCOCC3)c(Br)c2)c(=O)n(CC)c1=S | 1 | 21 | 37* | 0.8 | -6 | 1.1
CCOC(=O)N(CC)c1ccc(C(O)(C(=O)OCC)C(F)(F)F)cc1 (configuration not stated) | 1 | 58* | -5 | 0.4 | 77* | 0.2
O=P(/C(=N/O)N1CCOCC1)(N1CCOCC1)N1CCOCC1 | -5 | -10 | 7 | 1.1 | -8 | 1.1
CCOC(=O)C1=C(C)OC(N)=C(C#N)C12C(=O)Nc1ccc(C)cc12 (configuration not stated) | -6 | 15 | 2 | 0.8 | 0 | 1
CCC(C)N1C(=O)NC(=O)C2(Cc3c(ccc4ccccc34)N(C)C2)C1=O (configuration not stated) | 3 | 41 | 33* | 0.6 | 28 | 0.7
Cc1cc(N2C(=O)C3CCCN3C2c2sccc2C)no1 (configuration not stated) | 36* | 1 | -5 | 1 | 5 | 0.9
CCn1cc(C(=O)c2cccs2)c2ccccc21 | 0 | 11 | 5 | 0.9 | -209 | 3.1*
O=C1C2CCCN2C(c2cccc(Cl)c2)N1c1ccccn1 (configuration not stated) | -1 | 13 | 19 | 0.9 | 5 | 1
CCOC(=O)C(NC(=O)CC)(Nc1ccc(C(O)(C(=O)OCC)C(F)(F)F)cc1C)C(F)(F)F (configuration not stated) | 22 | 34 | -6 | 0.7 | 54* | 0.5
COc1cc(/C=N/NC(=O)CN2CC(c3ccccc3)CC2=O)ccc1OC(=O)N(C)C (configuration not stated) | -8 | -3 | -6 | 1 | -24 | 1.2
CCOC(=O)C1SC2(C(F)(F)F)CC1(O)c1c(C)cc(C)nc1O2 (configuration not stated) | 2 | 28 | -11 | 0.7 | 3 | 1
Cc1cc(OCc2nn[nH]n2)c2c3c(c(=O)oc2c1)CCC3 | 2 | -5 | 9 | 1.1 | 44 | 0.6
CN(CCCCC(=O)/C=N/O)Cc1ccccc1 (tested in a mixture with another compound) | -7 | 7 | 10 | 0.9 | -13 | 1.1
SMILES | PostGolgi yeast | CYP2C19 inh | PostGolgi ctrl | CYP2C19 activ | CYP2C9 inh | CYP2C9 act
Cn1c2ccccc2c2c(C(=O)N3CCC4(CC3)OCCO4)cn(C3CCCCC3)c(=O)c21 | 24 | 51* | 6 | 0.5 | 69* | 0.3
O=c1[nH]c(=O)n(Cc2ccccc2)c(O)c1C=NCCN1CCNCC1 | 1 | 17 | 0 | 0.8 | 23 | 0.8
CN(C)P(=O)(C(Cl)=C(N1CCCCC1)N1CCCCC1)N(C)C | 1 | 69* | -5 | 0.3 | 16 | 0.8
O=P(Nc1ccccc1)(Nc1ccccc1)Oc1ccc(Cl)cc1 | -2 | 86* | 20 | 0.1 | 81* | 0.2
CC(C)CC(=O)NC(Oc1ccc(Cl)cc1)C(Cl)(Cl)Cl (configuration not stated) | 17 | 82* | 14 | 0.2 | 31 | 0.7
O=C(c1cc(-c2ccccc2)nc2ccccc12)N1CCC2(CC1)OCCO2 | -3 | 57* | 15 | 0.4 | 38 | 0.6
O=C(O)Cn1cc(C(=O)c2ccccc2)c2ccccc21 | 11 | -8 | 2 | 1.1 | -2 | 1
COc1ccc(/C=C2/C(=O)NC(=O)N(C3CCCCC3)C2=O)cc1CSc1ccccn1 | -9 | 56* | 9 | 0.4 | 23 | 0.8
CCOC(=O)c1c(N)n(CCN2CCCCC2)c2nc3ccccc3nc12 | -2 | 2 | 0 | 1 | -2 | 1
Cc1cc(C(=O)N2CCC3(CC2)OCCO3)cs1 | -3 | 74* | -11 | 0.3 | -8 | 1.1
Cn1nc(N)c2c1N=P(N1CCOCC1)(N1CCOCC1)N=C2c1ccccc1 | 18 | 6 | 4 | 0.9 | 2 | 1
CN1CCc2c(c(N3CCCCC3)nc3n[nH]c(N)c23)C1 | -3 | -20 | 2 | 1.2 | -26 | 1.3
CCOC(=O)/C(CCCN(CC)CC)=N\O | -4 | -4 | -3 | 1 | -1 | 1
Cc1ccc(C(=O)n2cc(CCN3CCS(=O)(=O)CC3)c3ccccc32)cc1 | -6 | 39 | 22 | 0.6 | 42 | 0.6
Cc1cccc(N2CCN(CCc3ccccc3)CC2)c1C | -6 | 36 | 12 | 0.6 | -23 | 1.2
CCc1nc2ccccc2c(=O)n1-c1ccc2ccccc2c1 | 19 | 93* | 17 | 0.1 | 12 | 0.9
CCOC(=O)c1ccc(N2C(=O)CC(N3CC=C(c4ccc(F)cc4)CC3)C2=O)cc1 (configuration not stated) | 10 | 37 | 16 | 0.6 | 64* | 0.4
C=CCNC(=O)c1c(N)n(Cc2ccco2)c2nc3ccccc3nc12 | 3 | 2 | 13 | 1 | 16 | 0.8
Fc1ccc(CCNCc2ccc(Cl)c(Cl)c2)cc1 | -12 | 96* | 6 | 0 | 7 | 0.9
COc1ccc(C2C(C(=O)N3CCC4(CC3)OCCO4)CC(=O)N2c2ccc(OC)cc2)cc1 (configuration not stated) | 1 | 61* | 2 | 0.4 | 48 | 0.5
